Assay results published in PubChem BioAssay (Tox21).
Results filed as inconclusive are left out. Where a call stands in place of a potency, no number is given. The source made the active and inactive calls. Calls follow the shape of the dose curve; as a rule, active = well fitted cell-killing curve with a large enough effect in the repeat runs; inconclusive = weak or mixed curves, or effect the other way; inactive = flat fitted curve, though single readings scatter.

Columns and labels:
[1] = cAMP Responsive Elements (CRE) small molecule antagonists, cell-based qHTS assay: qHTS cell viability counter screen (AID 2060913); settings: CRE-bla HEK293T viability, CellTiter-Glo luminescence, 5 h; series mostly up to 92.4 µM; also: nearly all actives have a fitted effect of over 40% in size
Summary of the method: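 HEK293T CRE-bla, 2,000 cells/well, 18 h preincubation; cpd in DMSO + NKH477 0.25 uM final, 3 h 37 C/5% CO2; LiveBLAzer 2 h RT, then CellTiter-Glo 30 min RT, luminescence.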

[2] = cAMP Responsive Elements (CRE) small molecule agonists, cell-based qHTS assay: qHTS cell viability counter screen (AID 2060914); settings: CRE-bla HEK293T viability, CellTiter-Glo luminescence, 5 h; series mostly up to 92.4 µM;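 also: viability read after 3 h of compound exposure; nearly all actives have a fitted effect of over 50% in size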
Summary of the method: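 CRE-bla HEK293T cells in 10% dialyzed FBS medium were exposed to compounds for 3 h at 37C after 18 h plating. CellTiter-Glo was then added in the same wells, and luminescence was read after 30 min at room temperature.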
Potency is read from the fitted curve at half-maximal effect.

Compound | Potency [1] | Potency [2]
CN1C(=O)COc2c(C(=O)NC3CN4CCC3CC4)cc(Cl)cc21 (stereo not given) | inactive | inactive
CCOC(=O)CC(SP(=O)(OC)OC)C(=O)OCC (stereo not given) | inactive | inactive
Clc1ccc(C2(Cn3cncn3)CC(Br)CO2)c(Cl)c1 (stereo not given) | inactive | inactive
CN1CCC(O)(c2ccc(F)cc2)C(C(=O)c2ccc(F)cc2)C1 (stereo not given) | inactive | inactive
CCC(Cl)CCl (stereo not given) | inactive | inactive
CC(C)c1ccc(CO)cc1 | inactive | inactive
CCCCCCCCCCCCCC[P+](CCCCCC)(CCCCCC)CCCCCC (tested in a mixture with another compound) | 24.3 µM (active) | 21.7 µM (active)
CC(C)Nc1nc(Cl)nc(NC(C)C)n1 | inactive | inactive
Clc1cccc(N2CCNCC2)c1 | inactive | inactive
CCC[CH2][Sn]([CH2]CCC)([CH2]CCC)[O][Sn]([CH2]CCC)([CH2]CCC)[CH2]CCC | 1.5 µM (active) | 1.34 µM (active)
O=[N+]([O-])c1ccc(Oc2ccc(Cl)cc2Cl)cc1 | inactive | inactive
CCCCC#N | inactive | inactive
O=C/C=C/c1ccco1 | inactive | inactive
CCOC(=O)/C=C(C)/C=C/C[C@@H](C)CCCC(C)C | inactive | inactive
Cc1ccc(OP(=O)(Oc2ccc(C)cc2)Oc2ccc(C)cc2)cc1 | inactive | inactive
CCCCOC(=O)c1ccccc1N | inactive | inactive
CC[N+](=O)[O-] | inactive | inactive
CN(C)[C@@H]1C(=O)C(C(N)=O)=C(O)[C@@]2(O)C(=O)C3=C(O)c4c(O)cccc4[C@@](C)(O)[C@H]3[C@H](O)[C@@H]12 | inactive | inactive
Cc1ccc2ccccc2c1 | inactive | inactive
ClC(Cl)Br | inactive | inactive
CNC(=S)S | inactive | inactive
CCCC(C)C1(CC)C(=O)N=C(S)NC1=O (stereo not given) | inactive | inactive
ClC(Cl)(Cl)Cl | inactive | inactive
O=C1c2ccccc2C(=O)N1SC(Cl)(Cl)Cl | inactive | inactive
O=NN1CCOCC1 | inactive | inactive

Compound | Potency [1] | Potency [2]
COc1ccc(C(CN(C)C)C2(O)CCCCC2)cc1 (stereo not given) | inactive | inactive
C=CC#N | inactive | inactive
CC1C(=O)C[C@]2(C(C)C)C[C@H]12 (stereo not given in full) | inactive | inactive
CNC(=O)Oc1cccc2ccccc12 | inactive | inactive
O=C=Nc1ccc(Cl)cc1 | inactive | inactive
CC(C)c1c(CN(C)C(C)Cc2ccccc2)n(C)n(-c2ccccc2)c1=O (stereo not given) | inactive | inactive
OCCBr | inactive | inactive
CCCCON=O | inactive | inactive
CCCC[N+]1(C)CCCC1 | inactive | inactive
Nc1nc(N)nc(N)n1 | inactive | inactive
CNC(=O)CSP(=O)(OC)OC | inactive | inactive
CC(Cl)Cl | inactive | inactive
CCCCC(CC)COC(=O)c1ccc(C(=O)OCC(CC)CCCC)c(C(=O)OCC(CC)CCCC)c1 (stereo not given) | inactive | inactive
CC(O)C(=O)[O][Hg][c]1ccccc1 (stereo not given) | 12.2 µM (active) | 12.2 µM (active)
CCC(OC(C)=O)C(CC(C)NC)(c1ccccc1)c1ccccc1 (stereo not given) | inactive | inactive
C1CCC(C2CCCCC2)CC1 | inactive | inactive
C#C[C@]1(O)CC[C@H]2[C@@H]3CCC4=CC(=O)CC[C@]4(C)[C@H]3CC[C@@]21C | inactive | inactive
CC(C)(C)C(=O)C(Oc1ccc(Cl)cc1)n1cncn1 (stereo not given) | inactive | inactive
C[C@H]1CCC[C@H](O)CCCCCc2cc(O)cc(O)c2C(=O)O1 | inactive | inactive
Cc1ccc(N(SC(F)(Cl)Cl)S(=O)(=O)N(C)C)cc1 | inactive | inactive
COP(=O)(CCC(=O)NCO)OC | inactive | inactive
O=C(O)CF | inactive | inactive
Cc1c(COC(=O)[C@@H]2[C@H](/C=C(\Cl)C(F)(F)F)C2(C)C)cccc1-c1ccccc1 | inactive | inactive
N#Cc1ccccc1Cl | inactive | inactive
C(=NC1CCCCC1)=NC1CCCCC1 | inactive | inactive

Compound | Potency [1] | Potency [2]
CC12CC1(C)C(=O)N(c1cc(Cl)cc(Cl)c1)C2=O (stereo not given) | inactive | inactive
C/C(=N\NC(=O)Nc1cc(F)cc(F)c1)c1ncccc1C(=O)O | inactive | inactive
C=CCOC(=O)c1ccccc1N | inactive | inactive
[Cl][Sb]([Cl])[Cl] | inactive | inactive
O=[N+]([O-])c1ccccc1-c1ccccc1 | inactive | inactive
S=c1[nH]c2ccccc2[nH]1 | inactive | inactive
CN(C)CCc1c[nH]c2cccc(O)c12 | inactive | inactive
O=[N+]([O-])c1ccc(Cl)c(Cl)c1Cl | inactive | inactive
CC(=O)O.CC(=O)O.CC(=O)O.CC(=O)O.CC(=O)O.CC(=O)O.CC(=O)O.O.O.[Cr].[Cr].[Cr] | inactive | inactive
OC[C@@H](O)[C@H]1O[C@@H]2O[C@H](C(Cl)(Cl)Cl)O[C@@H]2[C@H]1O | inactive | inactive
CN1C(=O)C(O)N=C(c2ccccc2)c2cc(Cl)ccc21 (stereo not given) | inactive | inactive
NCC(O)c1ccc(O)cc1 (stereo not given) | inactive | inactive
CC(C)(C)c1ccc(OP(=O)(Oc2ccccc2)Oc2ccccc2)cc1 | inactive | inactive
O=C(CCN1CC1)OCC(CO)(COC(=O)CCN1CC1)COC(=O)CCN1CC1 | inactive | inactive
CN(C)[C@@H]1C(=O)C(C(N)=O)=C(O)[C@@]2(O)C(=O)C3=C(O)c4c(O)ccc(Cl)c4[C@@](C)(O)[C@H]3C[C@@H]12 | inactive | inactive
C[C@H](N)[C@H](O)c1ccc(O)c(O)c1 | inactive | inactive
CC(C)(c1cc(Cl)c(O)c(Cl)c1)c1cc(Cl)c(O)c(Cl)c1 | inactive | inactive
CNc1cnn(-c2cccc(C(F)(F)F)c2)c(=O)c1Cl | inactive | inactive
CCC(=O)C(CCN(C)C)(c1ccccc1)c1ccccc1 | inactive | inactive
Cn1[nH]nnc1=S | inactive | inactive
CCC(C)c1cc([N+](=O)[O-])cc([N+](=O)[O-])c1O (stereo not given) | inactive | inactive
Cc1nnc(-c2ccccc2)c(=O)n1N | inactive | inactive
Clc1cc(C(Cl)(Cl)Cl)cnc1Cl | inactive | inactive
CC(C)(C)OOC(C)(C)C | inactive | inactive
Cl/C=C/Cl | inactive | inactive

Compound | Potency [1] | Potency [2]
CC(C)(C)NCC(O)c1cc(Cl)c(N)c(Cl)c1 (stereo not given) | inactive | inactive
O=c1oc2ccccc2c(O)c1Cc1c(O)c2ccccc2oc1=O | inactive | inactive
O=P1(N(CCCl)CCCl)NCCCO1 (stereo not given) | inactive | inactive
CCCC(=O)Cl | inactive | inactive
N#CC1(N=NC2(C#N)CCCCC2)CCCCC1 | inactive | inactive
CCCN(CCC)C(=O)Cc1c(-c2ccc(Cl)cc2)nc2ccc(Cl)cn12 | inactive | inactive
Oc1ccc([C@H]2CNCc3c2ccc(O)c3O)cc1O | inactive | inactive
N#Cc1c(Cl)c(Cl)c(Cl)c(C#N)c1Cl | inactive | inactive
C[C@H](N)C(=O)c1ccccc1 | inactive | inactive
NCc1cccnc1 | inactive | inactive
CCC(C)Nc1c([N+](=O)[O-])cc(C(C)(C)C)cc1[N+](=O)[O-] (stereo not given) | inactive | inactive
CC/C(=N\OC/C=C/Cl)C1=C(O)CC(C2CCOCC2)CC1=O (stereo not given) | inactive | inactive
CC(N)=S | inactive | inactive
C[N+](C)(C)CC(=O)[O-] | inactive | inactive
CCCCC(CC)C(=O)Cl (stereo not given) | inactive | inactive
CCCCN(CC)c1c([N+](=O)[O-])cc(C(F)(F)F)cc1[N+](=O)[O-] | inactive | inactive
CCOC(=O)C1(c2ccccc2)CCN(CCc2ccc(N)cc2)CC1 | inactive | inactive
CCCC[n+]1ccccc1 | inactive | inactive
CCN(CC)C(C)C(=O)c1ccccc1 (stereo not given) | inactive | inactive
OC(Cc1ccccc1Cl)(Cn1cncn1)C1(Cl)CC1 (stereo not given) | inactive | inactive
CC(C)(COCC1CO1)COCC1CO1 (stereo not given) | inactive | inactive
COCC(=O)N(c1c(C)cccc1C)C(C)C(=O)OC (stereo not given) | inactive | inactive
CCOP(=S)(OCC)Oc1ccc(Cl)cc1Cl | inactive | inactive
NC(=S)C(N)=S | inactive | inactive
CC(C)(CCl)C(=O)Cl | inactive | inactive
